Test systems include SK-MEL-2 melanoma; SN12C renal; UO-31 renal; TK-10 renal; ACHN renal; CAKI-1 renal; A498 renal; CCRF-CEM leukemia; MOLT-4 leukemia; RPMI-8226 leukemia; OVCAR-8 ovarian; OVCAR-5 ovarian; OVCAR-4 ovarian; SK-OV-3 ovarian; IGROV1 ovarian; OVCAR-3 ovarian; HS 578T breast; NCI/ADR-RES ovarian.
Holding throughout (assay): NCI-60 one-dose screen, 48 h (100 = growth as untreated, 0 = no growth, -100 = all killed)
Common to all, as to settings: 10 µM unless noted

About 83,000 compounds went through this panel and 20% of them were active in at least one assay; those are over-represented in the sample as a whole.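 A percent growth of 40 corresponds to 60% growth inhibition; 0 means no net growth; -100 means all cells died. Active threshold: below 10.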 Unmarked numbers belong to inactive results. The source made the active and inactive calls.

As for `COc1cc2nc(Cl)nc(NCCO)c2cc1OC`, the growth was 125% in the experiment with SK-MEL-2 melanoma; 104% with SN12C renal; 94.8% in the experiment with UO-31 renal; 103% in the experiment on TK-10 renal; 98.3% in the experiment with ACHN renal; 111% in the experiment on CAKI-1 renal. Moreover, the growth with A498 renal was 79.7%; in the experiment with CCRF-CEM leukemia, 98.8%; with MOLT-4 leukemia, 101%; with RPMI-8226 leukemia, 98.3%; in the experiment with OVCAR-8 ovarian, 98.3%; in the experiment on OVCAR-5 ovarian, 100%. Further, the growth in the experiment with OVCAR-4 ovarian was 102%; in the experiment with SK-OV-3 ovarian it was 119%; in the experiment on IGROV1 ovarian, 108%; in the experiment on OVCAR-3 ovarian, 111%; in the experiment on HS 578T breast, 104%; with NCI/ADR-RES ovarian it was 112%.
On to `COC(=O)CCCCCCN=Cc1c(O)c(O)c(C(C)C)c2cc(C)c(-c3c(C)cc4c(C(C)C)c(O)c(O)c(C=NCCCCCCC(=O)OC)c4c3O)c(O)c12`, for which the growth with SK-MEL-2 melanoma is 24.7%; in the experiment on SN12C renal, 22.8%; in the experiment with UO-31 renal, 21.8%; in the experiment with TK-10 renal, 12.4%; in the experiment with ACHN renal, 21.6%; in the experiment with CAKI-1 renal it was 65.4%. Further, the growth is 46.1% in the experiment on A498 renal; 16.1% in the experiment on CCRF-CEM leukemia; 15.8% in the experiment with MOLT-4 leukemia; 13.2% in the experiment with RPMI-8226 leukemia; 18.6% in the experiment on OVCAR-8 ovarian; 21.7% in the experiment with OVCAR-5 ovarian. Also, the growth in the experiment with OVCAR-4 ovarian was 27.7%; with SK-OV-3 ovarian, 64.8%; in the experiment on IGROV1 ovarian it was 29.3%; in the experiment with OVCAR-3 ovarian, 21.8%; with HS 578T breast, 20.2%; with NCI/ADR-RES ovarian it was 69.1%.
For `O=C(CN1CCN(c2cc3c(cc2F)c(=O)c(C(=O)O)cn3C2CC2)CC1)Nc1ccc(C(=O)/C=C/c2ccccc2)cc1`, the growth with SK-MEL-2 melanoma is 53.7%; in the experiment with SN12C renal, 11.3%; in the experiment on UO-31 renal, 45%; with TK-10 renal, 39.9%; in the experiment on ACHN renal it was 40.1%; in the experiment with CAKI-1 renal, 73.1%. The growth in the experiment on A498 renal is 57.7%; with CCRF-CEM leukemia it was 15.2%; in the experiment on MOLT-4 leukemia, 19%; in the experiment with RPMI-8226 leukemia, 2.45% (active); with OVCAR-8 ovarian, 6.3% (active); in the experiment with OVCAR-5 ovarian, 82.6%. For the same compound, the growth was 86.4% in the experiment with OVCAR-4 ovarian; 93.6% in the experiment on SK-OV-3 ovarian; 42.9% in the experiment with IGROV1 ovarian; 54.9% in the experiment on OVCAR-3 ovarian; 51.9% in the experiment with HS 578T breast; 93.5% with NCI/ADR-RES ovarian.
For the compound `COc1ccc(/C=C/C(=O)c2ccc(NC(=O)CN3CCN(c4cc5c(cc4F)c(=O)c(C(=O)O)cn5C4CC4)CC3)cc2)cc1`, the growth is 117% in the experiment with SK-MEL-2 melanoma; 95.9% with SN12C renal; 90.5% in the experiment on UO-31 renal; 106% in the experiment with TK-10 renal; 114% in the experiment with ACHN renal; 93% in the experiment on CAKI-1 renal. For the same compound, the growth in the experiment with A498 renal was 112%; in the experiment on CCRF-CEM leukemia, 102%; in the experiment with MOLT-4 leukemia, 101%; with RPMI-8226 leukemia it was 92.6%; in the experiment on OVCAR-8 ovarian it was 99%; in the experiment with OVCAR-5 ovarian, 105%. For the same compound, the growth in the experiment on OVCAR-4 ovarian was 101%; in the experiment with SK-OV-3 ovarian it was 114%; with IGROV1 ovarian it was 115%; in the experiment with OVCAR-3 ovarian, 118%; in the experiment on HS 578T breast it was 94.8%; with NCI/ADR-RES ovarian it was 107%.
For `COc1ccc2c(c1)C(C)Cc1c(N(C)C)ncnc1N2C` (centres undefined), the growth with SK-MEL-2 melanoma is 32.9%; in the experiment with SN12C renal it was 43.6%; in the experiment with UO-31 renal, 56.6%; in the experiment with TK-10 renal it was 29.9%; with ACHN renal, 46.8%; with CAKI-1 renal, 37.6%. Further, the growth with A498 renal is 2.02% (active); in the experiment on CCRF-CEM leukemia, 18.6%; with MOLT-4 leukemia, 33.1%; in the experiment on RPMI-8226 leukemia it was 30.8%; in the experiment on OVCAR-8 ovarian, 40.8%; with OVCAR-5 ovarian, 73.2%. Further, the growth is 62.4% with OVCAR-4 ovarian; 30% with SK-OV-3 ovarian; 54.4% in the experiment with IGROV1 ovarian; 10.3% in the experiment on OVCAR-3 ovarian; 13.3% in the experiment on HS 578T breast; 36.2% in the experiment on NCI/ADR-RES ovarian.
Take `Cc1nn(-c2ccc(Cl)cc2)c(=O)n1CCOc1ccccc1Cl`: the growth is 126% in the experiment on SK-MEL-2 melanoma; 93.6% in the experiment with SN12C renal; 94.9% in the experiment on UO-31 renal; 108% with TK-10 renal; 78.9% in the experiment with ACHN renal; 85.7% with CAKI-1 renal. Further, the growth in the experiment with A498 renal was 103%; with CCRF-CEM leukemia, 86.4%; in the experiment on MOLT-4 leukemia, 97.2%; in the experiment with RPMI-8226 leukemia, 88.9%; in the experiment on OVCAR-8 ovarian, 92.7%; with OVCAR-5 ovarian it was 102%. The growth in the experiment with OVCAR-4 ovarian is 68.1%; with SK-OV-3 ovarian, 92.9%; with IGROV1 ovarian, 117%; with OVCAR-3 ovarian, 121%; with HS 578T breast it was 90.3%; with NCI/ADR-RES ovarian, 89.9%.
For the compound `CCNCc1ccncc1`, the growth was 106% with SK-MEL-2 melanoma; 108% in the experiment on SN12C renal; 89.8% with UO-31 renal; 99.5% in the experiment on TK-10 renal; 108% with ACHN renal; 94% in the experiment on CAKI-1 renal. Moreover, the growth was 97.8% in the experiment with A498 renal; 95% in the experiment on CCRF-CEM leukemia; 92% in the experiment with MOLT-4 leukemia; 98.8% with RPMI-8226 leukemia; 103% in the experiment with OVCAR-8 ovarian; 112% in the experiment on OVCAR-5 ovarian. Moreover, the growth was 97.8% with OVCAR-4 ovarian; 94.7% in the experiment with SK-OV-3 ovarian; 111% with IGROV1 ovarian; 110% with OVCAR-3 ovarian; 103% in the experiment with HS 578T breast; 106% in the experiment with NCI/ADR-RES ovarian.
For `COc1cc(/C=C/C(=O)c2ccc(NC(=O)CN3CCN(c4cc5c(cc4F)c(=O)c(C(=O)O)cn5C4CC4)CC3)cc2)cc(OC)c1OC`, the growth in the experiment on SK-MEL-2 melanoma is 30%; in the experiment on SN12C renal, 10.3%; with UO-31 renal, 2.96% (active); with TK-10 renal, 19.1%; with ACHN renal, 10.8%; in the experiment on CAKI-1 renal it was 57.2%. Moreover, the growth is -43.8% (active) in the experiment with A498 renal; -13.7% (active) in the experiment on CCRF-CEM leukemia; -1.1% (active) in the experiment with MOLT-4 leukemia; -18.8% (active) in the experiment with RPMI-8226 leukemia; 4.74% (active) in the experiment with OVCAR-8 ovarian; 16.9% in the experiment with OVCAR-5 ovarian. Further, the growth is 16.4% in the experiment on OVCAR-4 ovarian; 33.3% in the experiment on SK-OV-3 ovarian; -1.19% (active) in the experiment on IGROV1 ovarian; -25.8% (active) with OVCAR-3 ovarian; 76.8% with HS 578T breast; 98.2% in the experiment with NCI/ADR-RES ovarian.

For the origin of these results see PubChem BioAssay (NCI).
